# Source: PubChem BioAssay
# Rows were chosen to be rich in hits. Some 10% of all compounds tested hit in one or more screens of this group.
# KB-V1 MDR tox: qHTS assay for MDR1-selective chemotherapeutics: Primary screen using the drug-selected MDR subline cells KB-V1; KB-V1 MDR cells viability, CellTiter-Glo, 72 h; Potency, µM (highest dose often 46.1 µM), actives largely listed as cytotoxic; 400,000 tested, 3.4% active; further: on the % scale 0 is the no-effect control and ±100 the full control effect; nearly all actives have a fitted effect of over 60% in size
#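 Compound-treated KB-V1 multidrug-resistant cells, 72 h, 37 degrees C; viability by CellTiter-Glo. Fitted qHTS curves give the values.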
# VP16 counter: VP16 counterscreen qHTS for inhibitors of ROR gamma transcriptional activity. Drosophila S2 Gal4-VP16 UAS-luciferase, luminescence, 20 h. Potency, µM (highest dose often 53.6 µM), for inactives: at the highest dose activity, negative = inhibition, usual class: inhibitors. 310,000 tested, 3.5% active. AID 2546, 2010;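 further: Gal4-VP16 expression switched on by copper sulfate through the metallothionein promoter; on the % scale 0 is the no-effect control and ±100 the full control effect; nearly all actives have a fitted effect of over 50% in size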
# SW480 rerep: A quantitative high throughput screen for small molecules that induce DNA re-replication in SW480 colon adenocarcinoma cells; SW480 DNA re-replication, Hoechst DNA content imaging, 48 h; Potency, µM (highest dose often 46.1 µM), for the others: top-dose re-replication activation, actives largely listed as activators; 340,000 tested, 1.8% active; further: % of control where 0% means no effect; nearly all actives have a fitted effect of over 55% in size
#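 Image-based DNA-content assay: after two days of treatment, nuclei were labelled with the DNA dye Hoechst and imaged, and hits were compounds raising the count of nuclei showing high fluorescence intensity.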
# KB-3-1 tox: qHTS assay for MDR1-selective chemotherapeutics: Primary screen using the parental adenocarcinoma cell KB-3-1. KB-3-1 viability, CellTiter-Glo ATP luminescence, 72 h. Potency, µM (series often up to 46.1 µM), hits mostly cytotoxic. 400,000 tested, 1.4% active. AID 1347075, 2019; further: on the % scale 0 is the no-effect control and ±100 the full control effect; nearly all actives have a fitted effect of over 60% in size
#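 Cytotoxicity in the drug-sensitive parental line KB-3-1 was scored as loss of CellTiter-Glo luminescence following 72 h incubation with compound. Values come from curve fitting of normalized concentration-response data.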
# RORgamma inh: qHTS for inhibitors of ROR gamma transcriptional activity; Nuclear receptor ROR-gamma (Mus musculus), P51450; Drosophila S2 Gal4-RORgamma UAS-luciferase reporter, 20 h; Potency, µM (titrated, usually from 53.6 µM), for inactives: top-dose activity change, negative = inhibition, most hits filed as inhibitors; 310,000 tested, 5.4% active; further: on the % scale 0 is the no-effect control and ±100 the full control effect; nearly all actives have a fitted effect of over 60% in size
# Target sequence (P51450 whole entry, looked up, the tested form may be a part): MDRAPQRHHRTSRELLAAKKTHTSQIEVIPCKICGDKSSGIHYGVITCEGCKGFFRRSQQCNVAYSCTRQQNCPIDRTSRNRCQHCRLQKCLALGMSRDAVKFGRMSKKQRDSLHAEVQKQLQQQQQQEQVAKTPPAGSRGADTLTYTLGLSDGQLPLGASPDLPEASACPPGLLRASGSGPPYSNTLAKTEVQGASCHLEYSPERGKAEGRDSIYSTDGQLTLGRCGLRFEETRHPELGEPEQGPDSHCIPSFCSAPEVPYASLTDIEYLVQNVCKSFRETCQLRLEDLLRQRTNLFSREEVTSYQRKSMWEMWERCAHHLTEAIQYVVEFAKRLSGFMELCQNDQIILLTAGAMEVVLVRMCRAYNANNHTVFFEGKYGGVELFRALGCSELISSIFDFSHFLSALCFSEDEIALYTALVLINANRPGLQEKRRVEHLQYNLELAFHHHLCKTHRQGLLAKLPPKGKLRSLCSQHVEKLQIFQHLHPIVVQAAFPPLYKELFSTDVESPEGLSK
#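 Stably transfected Drosophila Schneider cells are the test system, with ROR gamma fused to Gal4 and luciferase under UAS control; luminescence is read after 20 hr of 700 uM copper sulfate induction at ambient temperature.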
# MCF10A rerep: A quantitative high throughput screen for small molecules that induce DNA re-replication in MCF 10a normal breast cells. MCF 10A DNA re-replication, Hoechst nuclear intensity, 48 h. Potency, µM (highest dose often 46.1 µM), without a hit: at the highest dose activity, positive = re-replication, most hits filed as activators. 350,000 tested, 2.9% active. AID 624296, 2012; further: % of control where 0% means no effect; nearly all actives have a fitted effect of over 50% in size
# Starred values were filed as active, the others as inactive; i = inactive; u = inconclusive; x = not tested or not shown; ! = not active in a repeat; [ ] = remark or other dose. The call rests on the fitted dose curve; in most records, active means well fitted curve in the direction sought with a large enough effect; inconclusive means small, poorly fitted or top-dose-only effect, or another doubt; inactive means no such curve, though single readings can be large; an effect the other way counts as inactive or inconclusive. Potency means the concentration at half of the fitted maximal effect.
SMILES,KB-V1 MDR tox,VP16 counter,SW480 rerep,KB-3-1 tox,RORgamma inh,MCF10A rerep
O=C(NC1CC1(c1ccccc1)c1ccccc1)c1ccccc1 (stereo unspecified),16µM*,x,13%,u,x,16%
CN(NC(=S)Nc1ccc(OC(F)F)cc1)C(=S)Nc1ccc(OC(F)F)cc1,i,13µM*,-11%,i,-29%,-14%
O=[N+]([O-])c1ccc(Nc2nc(NCCO)nc(N3CCCC3)n2)cc1,i,-13%,-1%,i,17%,u
CC1(C)Cc2nc3oc4c(N5CCOCC5)ncnc4c3cc2CO1,u,-12%,-9%,i,-7%,12%
CCC(C)n1c(SCC(=O)NC2CC2)nc2ccccc2c1=O (stereo unspecified),i,x,x,i,x,x
COC(=O)/C(C#N)=C/c1c(N2CCN(c3ccccc3)CC2)nc2ccccn2c1=O,i,6%,2%,i,2%,6%
CCOc1ccc(/C=N/Nc2ccccn2)cc1,i,u,4%,i,11µM*,0%
CCc1ccccc1NC(=S)N(Cc1ccco1)C(C)c1cccs1 (stereo unspecified),i,-7%[10 µM],0%,i,11µM*,2%
Cc1[nH]n(-c2ccccc2)c(=O)c1C=NCCc1ccccc1,i,6%,-4%,i,-10%,1%
O=S(=O)(c1ccc(N2CCC(c3ccc(Cl)cc3)=N2)cc1)N(CCO)CCO,i,-19%,0.58µM*,i,10%,u
CCc1nnc(NS(=O)(=O)c2ccc(NC(=O)CCC(=O)OC)cc2)s1,i,0%,-17%,i,26%,0.58µM*
Cc1cccc(CN2Cc3cccc4c3[C@H](C=CC4)CC2=O)c1,i,x,x,i,x,x
Cc1ccc2c(CC(=O)Nc3cc(C(F)(F)F)ccc3Cl)coc2c1C,i,x,x,i,x,x
C=C(C)COc1ccc(-c2nc(N)nc(C)c2Oc2ccccc2OC)c(O)c1,i,-5%,3%,i,23%,12%
Clc1ccccc1NCSC1=NCCS1,i,x,-1%,i,x,-10%
CCc1nc2oc3ccccc3c(=O)c2c(=O)n1-c1ccccc1,15µM*,8%,6%,i,12%,-4%
Cc1ccc(C(C#N)c2ccc3c(C(F)(F)F)cc(C(F)(F)F)nc3n2)cc1 (stereo unspecified),u,-26%,-9%,u,21%,9%
O=C(Nc1ccc(OC(F)(F)F)cc1)C1CCN(S(=O)(=O)c2ccc3[nH]c(=O)ccc3c2)CC1,i,x,x,i,x,x
CCOc1ccc(N(Cc2ccc(C(=O)O)cc2)S(=O)(=O)c2ccc(C)cc2)cc1,u,-8%,u,u,33%,3.7µM*
CCOc1ccc(/C=N/NC(=S)NC2CC3CC2C2C=CCC32)cc1 (stereo unspecified),i,4.5µM*,10%,i,5µM*,6.5µM*
FC(F)C(F)(F)Oc1cccc(Nc2nccn3c(-c4ccc5ccccc5c4)cnc23)c1,10µM*,x,x,u,x,x
C[n+]1ccccc1COc1ccc(C(C)(C)C)cc1,u,-4%,-691%,23µM*,1%,22%
COC(=O)Oc1ccc(/C=N/NC(=O)CN(c2ccccc2Cl)S(C)(=O)=O)cc1OC,i,0%,u,i,0.0089µM*,2%
COc1cccc(C(=O)N2CCc3cc(OC)c(OC)cc3C2COc2ccc3c(C)cc(=O)oc3c2)c1 (stereo unspecified),u,x,x,i,x,x
Cc1ccc(-c2csc(NCCn3c(-c4ccncc4)nc4cc(C(F)(F)F)ccc43)n2)cc1,i,x,2%,u,x,u
SMILES,KB-V1 MDR tox,VP16 counter,SW480 rerep,KB-3-1 tox,RORgamma inh,MCF10A rerep
COc1ccc(-c2noc(CCCC(=O)O)n2)cc1,u,0.35µM*,-5%,i,0.32µM*,189%[0.0737 µM]
COc1cccc(OCc2cc(C(=O)N3CCNC(=O)C3Cc3ccccc3)no2)c1 (stereo unspecified),i,-13%,-8%,i,12%,2%
CCOc1ccc(C(=O)NCCS(=O)(=O)N2CCN(c3cccc(Cl)c3)CC2)cc1,i,x,x,i,x,x
C[C@H](CO)N1C[C@H](C)[C@H](CN(C)S(=O)(=O)c2cn(C)cn2)Oc2ccc(NC(=O)Nc3ccc(C(F)(F)F)cc3)cc2CC1=O,u,x,u,4.1µM*,x,u
O=C(COC(=O)c1ccccc1C(F)(F)F)NC(=O)NCc1ccco1,u,x,-1%,i,x,2%
CC1=C(C(=O)N(C(C)C)C(C)C)CC(CC(=O)NCCc2ccccn2)C(=O)N1Cc1ccc(F)cc1 (stereo unspecified),i,x,x,i,x,x
Cc1cccc(NC(=O)Cn2c(=O)n(CCCS(=O)(=O)C3CCCCC3)c(=O)c3ccccc32)c1,i,x,x,i,x,x
Cc1onc(-c2c(F)cccc2Cl)c1C(=O)NC1=NCCS1,i,22µM*,0%,i,14µM*,2%
COc1ccc(OC)c(CCNC(=O)c2c3c(nc4ccccc24)C(=O)N(C2CCCCC2)C3)c1,i,x,x,i,x,x
COc1ccc(Cc2[nH]n3c(=O)cc(C)nc3c2-c2ccccc2)cc1,i,u,u,u,11µM*,u
Cc1sc2nc(C3CC3)nc(SCC(=O)N3c4ccccc4CC3C)c2c1C (stereo unspecified),5.8µM*,0%,15µM*,i,-23%,9.2µM*
O=c1[nH]c2ccccc2nc1-c1nnnn1C1CCCC1,i,x,x,i,x,x
CC(C)CCCCCCNC(=S)Nc1ccc(S(=O)(=O)N2CCOCC2)cc1,8.2µM*,u,u,u,u,13µM*
CCOc1ccc(C2C(C(=O)Nc3ccc(OC)cc3)=C(C)Nc3nc(SCc4ccc(Cl)cc4)nn32)cc1 (stereo unspecified),i,x,x,i,x,x
CC(C)N1CCC1(C)C(=O)Nc1nc2ccccc2[nH]1 (stereo unspecified),i,x,x,i,x,x
CCC(=O)Nc1nnc(-c2ccc(Cl)s2)o1,i,13µM*,-8%,i,7.1µM*,1%
